Structures are written as SMILES. The campaign covered roughly 1,100 compounds. About 940 (85%) were called active.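 Rule for the calls: active = inhibition exceeding 3 SD of buffer-only control wells (cut at about 26% in these data); inactive = the rest.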 The set was probably picked from earlier hits. Only a sample is shown.

Broadly, the inhibition is the relative decrease from the control value, in per cent.

A short description of this assay: M3R calcium signalling without RGS4 expression – cell-based, HEK293 M3R, non-induced RGS4, Fluo-4 calcium, counter-screen for RGS4 activator project, primary screen (AID 602283).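 Note: percent drop in integrated peak-minus-baseline over baseline Fluo4 ratio after carbachol.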 The conditions noted are these: HEK293 M3R non-induced RGS4, Fluo4 calcium flux; at 10 µM; stronger effect = higher value; after carbachol challenge at its EC90.
As for `C=CC12CN(C)[C@@H]3C4CO[C@H](C[C@H]41)[C@]1(C(=O)Nc4ccccc41)[C@@H]32` (some centres not stated), the inhibition is 83.8% (active).
As to `CC(C)Oc1cccc(C(=O)C2CCCN(C3CCOCC3)C2)c1` (configuration not stated), the inhibition was 83.8% (active).

The record behind these values is PubChem BioAssay AID602283 (Johns Hopkins Ion Channel Center, 2012).
